Many of the other results were omitted from the sample, so hits are more common in it than they were.
DUX4 inh: DUX4-mediated transcription inhibition; 293T-iDUX4 ZSCAN4-Gaussia luciferase reporter, 24 h; active compounds read low; activity change, negative = inhibition, % (test concentration not listed); 37,000 compounds, 0.8% hits;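 active = mean inhibition of at least 10% in the main channel, exceeding the control channel by a set limit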;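 also: 0% = median of neutral control wells and -100% = median of positive control wells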
Starred values were filed as active, the others as inactive; ! = not active in a repeat.

SMILES | DUX4 inh
O=C(NCC1CC1)[C@@H]1[C@@H](CO)[C@@H]2Cn3c(ccc(-c4cccnc4)c3=O)[C@H]1N2Cc1nccs1 | 2
Fc1ccc(-c2ccc(C3[C@@H]4CN(Cc5cccc(F)c5)C[C@H]3N4)cc2)cc1 (some centres not stated) | -36*!
OC[C@H]1[C@H](c2ccc(C#Cc3ccccc3)cc2)[C@H]2CN(CC3CCOCC3)CCCCN21 | -8
CO[C@H]1CN(C)C(=O)c2ccc(NC(=O)c3ccc(F)cc3)cc2OC[C@@H](C)N(C)C[C@@H]1C | 0
Cc1ccccc1S(=O)(=O)N1[C@H](C#N)[C@H](c2ccc(-c3ccccc3)cc2)[C@H]1CO | 0
COc1ccc2c3c(n(C)c2c1)[C@@H](CO)N(C(=O)Cc1ccccc1)CC31CN(C(C)=O)C1 | 14
O=C(C[C@@H]1C[C@H]2c3cc(NS(=O)(=O)c4ccc(F)cc4)ccc3O[C@H]2[C@@H](CO)O1)N1CCCCC1 | 4
CN1[C@@H]2Cn3c(ccc(-c4ccc(F)cc4)c3=O)[C@H]1[C@@H](C(=O)NC1CCC1)[C@@H]2CO | -3
COc1cccc(-c2ccc(C3[C@H]4CNC[C@@H]3N4Cc3ccccc3F)cc2)c1 (some centres not stated) | 7
COc1cccc(-c2cn(CC[C@@H]3CC[C@H](NC(=O)CN(C)C)[C@H](CO)O3)nn2)c1 | 0
O=C(C[C@H]1C=C[C@@H](NC(=O)c2cccnc2)[C@H](CO)O1)NCCN1CCCCC1 | -1
O=C(c1ccc2c(c1)OCO2)N1CC[C@@H]2[C@H](CO)Nc3ccc(-c4ccccc4)cc3[C@@H]21 | 5
COc1ccc2c3c([nH]c2c1)[C@@H](CO)N(C(=O)NC(C)C)CC31CCN(C(=O)NC2CCCC2)CC1 | 11
O=C(c1ccccn1)N1CC2(C1)[C@H](c1ccccc1)[C@@H](CO)N2C(=O)C1CCC1 | 5
COc1ccc(C#Cc2ccc3c(c2)[C@H]2[C@H](CCN2C(=O)c2cccc(F)c2)[C@@H](CO)N3)cc1 | 11
CN1CCN(C(=O)C[C@@H]2C[C@H]3c4cc(NC(=O)Cc5ccncc5)ccc4O[C@H]3[C@@H](CO)O2)CC1 | 0
CC(C)CC#Cc1ccc([C@@H]2[C@@H](CO)N3CCCCN(S(=O)(=O)Cc4ccccc4)C[C@@H]23)cc1 | -14*
CN1c2ccc(-c3ccccc3F)cc2[C@@H]2[C@@H](CCN2C(=O)c2ccccn2)[C@H]1CO | 4
C/C=C/c1ccc([C@@H]2[C@@H](CO)N3CCCCN(S(=O)(=O)c4ccc(F)cc4)C[C@H]23)cc1 | -8
C[C@@H]1CN([C@H](C)CO)C(=O)c2cc(C3=CCCC3)cnc2O[C@@H]1CN(C)C(=O)NC1CCCC1 | -2
COCC#Cc1ccc([C@H]2[C@@H](CO)N3CCCCN(C(=O)Nc4cc(F)ccc4F)C[C@H]23)cc1 | -23*
CC(=O)N1CC(=O)N2[C@H](CO)[C@H](c3ccc(C#Cc4cccnc4)cc3)[C@H]2C1 | -20*
C[C@@H](NC(=O)C[C@H]1CC[C@H]2[C@@H](COC[C@@H](O)CN2Cc2cc(F)ccc2F)O1)c1ccccc1 | 1
Cc1ccccc1-c1ccc([C@@H]2[C@H](CO)N3C(=O)CN(C(=O)c4cccnc4)C[C@@H]23)cc1 | 5
O=S(=O)(c1ccc(F)cc1)N1CCCCN2[C@H](C1)[C@@H](c1ccc(C#CC3CC3)cc1)[C@@H]2CO | -2
SMILES | DUX4 inh
COc1ccc2c3c(n(C)c2c1)[C@H](CO)N(CC1CC1)CC31CN(C(=O)c2ccc(F)cc2)C1 | -37*
O=S(=O)(c1ccc(-c2ccccc2)cc1)N1C[C@@H]2N[C@H](C1)C2c1ccc(-c2ccncc2)cc1 (some centres not stated) | -33*
O=C(Nc1cccc(Cl)c1)N1C[C@H]2[C@@H](c3ccccc31)[C@H](CO)N2Cc1ccccc1Cl | -2
CN(C)CCCNC(=O)C[C@H]1CC[C@H]2[C@@H](COC[C@H](O)CN2S(=O)(=O)c2ccc(F)cc2)O1 | 16
COc1ccc2c3c(n(C)c2c1)[C@H](CO)N(C)CC31CN(C(=O)c2cccnc2)C1 | 10
COc1ccc(C(=O)Nc2ccc3c(c2)C(=O)N(C)C[C@@H](OC)[C@H](C)CN(C)[C@@H](C)CO3)cc1 | -5
O=C(NC1CCCC1)N1CC2(C1)[C@@H](c1ccccc1)[C@@H](CO)N2CC1CC1 | 13
CC(C)(O)C#Cc1ccc([C@@H]2[C@@H](CO)N3CCCCN(Cc4ccccc4F)C[C@@H]23)cc1 | 16
CCS(=O)(=O)N1CCCCN2[C@H](C1)[C@@H](c1ccc(-c3ccccc3C)cc1)[C@@H]2CO | 9
O=C(C1CCCC1)N1CC2(C1)[C@@H](c1ccccc1)[C@@H](CO)N2Cc1ccc(Cl)cc1 | -8
C[C@@H]1CN([C@@H](C)CO)C(=O)c2ccccc2-c2ccccc2CO[C@@H]1CN(C)Cc1ccc(F)cc1 | 0
O=S(=O)(c1ccccc1)N1CCCCN2[C@H](C1)[C@H](c1ccc(C#Cc3cccnc3)cc1)[C@@H]2CO | -45*
COc1ccc(S(=O)(=O)N2[C@@H]3CNC[C@H]2C3c2ccc(-c3ccncc3)cc2)cc1 (some centres not stated) | 13
COc1ccc2c3c(n(C)c2c1)[C@@H](CO)N(C(=O)c1ccc(F)cc1)CC31CN(C(C)=O)C1 | 17
CC=Cc1ccc2n(c1=O)C[C@@H]1[C@@H](CO)[C@H](C(=O)NCC3CC3)N(C(=O)CC3CC3)[C@H]21 (mixture of isomers) | -2
C[C@H](CO)N1C[C@H](C)[C@H](CN(C)Cc2ccc(O)cc2)OCc2ccccc2-c2c(n(C)c3ccccc23)C1=O | -2
CO[C@H]1CN(C)C(=O)c2ccc(NC(=O)C3CCOCC3)cc2OC[C@H](C)N(C(=O)c2ccccc2)C[C@H]1C | -2
O=C(C[C@H]1C[C@@H]2c3cc(NC(=O)Nc4ccccc4F)ccc3O[C@@H]2[C@H](CO)O1)NCC1CC1 | 8
Cc1ccc(S(=O)(=O)N2[C@@H]3CNC[C@H]2C3c2ccc(-c3ccc(C#N)cc3)cc2)cc1 (some centres not stated) | 17
O=C(CN1CCOCC1)N1CC2(C1)[C@H](c1ccccc1)[C@@H](CO)N2Cc1ccccc1 | 6
COc1ccc(CNC(=O)C[C@H]2C=C[C@H](NC(=O)Nc3ccc4c(c3)OCO4)[C@H](CO)O2)cc1 | 0
Cc1ccccc1S(=O)(=O)N1CCCCN2[C@H](C1)[C@H](c1ccc(-c3cccc(F)c3)cc1)[C@@H]2CO | -19*
Cc1cccc(-c2ccc([C@@H]3[C@H]4CN(CCC(F)(F)F)CCCCN4[C@H]3CO)cc2)c1 | -31*
CCC(=O)N1[C@@H](CO)[C@@H](c2ccccc2)C12CN(C(=O)NC1CCCC1)C2 | -1
COc1ccc2c3c(n(C)c2c1)[C@@H](CO)N(S(C)(=O)=O)CC31CCN(CC2CCCCC2)CC1 | -21*
CS(=O)(=O)Nc1ccc2c(c1)[C@@H]1C[C@@H](CC(=O)NCc3ccc(Cl)cc3)O[C@H](CO)[C@@H]1O2 | 1
C[C@H](CO)N1C[C@H](C)[C@@H](CN(C)Cc2cccc(C(=O)O)c2)OCc2ccccc2-c2c(n(C)c3ccccc23)C1=O | -1
